# Values joined by “and” are separate entries in the source; they are usually repeats but may differ in a detail not shown here. Equal entries are not always repeated. Results filed as inconclusive are left out. Active and inactive are the calls of the source. Unless noted, calls come from the whole dose curve; as a rule, active = well fitted curve in either direction with a large enough effect (not every such curve was filed as active); inconclusive = small, poorly fitted or top-dose-only effect, or another doubt; inactive = flat fitted curve, though single readings scatter.
# Molecular target: Mitogen-activated protein kinase 10 (Mus musculus) (UniProt Q61831)
# Assay: JNK3 AlphaScreen Assay (AID 530);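 note: kinase came from lysate of stimulated human HepG2 cells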; note: potency is the fitted concentration of half-maximal effect;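 for activity change, negative = inhibition: signal reports phosphorylation of biotinylated GST-cJun 1-79 at Ser73 with 10 µM ATP; % is set by controls: 0 for no effect and ±100 for the full control effect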
# Settings: JNK3 lysate, c-Jun phosphorylation; series mostly up to 57.1 µM; activity change, negative = inhibition: at the top concentration
# In short: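 Kinase buffer: 20 mM Tris-HCl pH 7.6, 10 mM MgCl2, 1 mM DTT, 0.1 mM Na3VO4, 0.01% Tween-20; ATP 10 uM. Substrate biotin-GST-cJun(1-79), enzyme from activated HepG2 lysates. Detection by Ser73 phospho-antibody AlphaScreen.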
Compound,"activity change, negative = inhibition",Potency
CN(C)Cc1ccccc1-c1ccc2ncnc(N(C)C)c2c1,4.93% (inactive),–
C=CCc1ccc(OC)c(OC)c1,4.5% (inactive),–
C=C(C)C1CC=C(C)C(O)C1 (stereo not drawn),-13.9% (inactive),–
COc1ccc2[nH]cc(CCNc3ncncc3-c3ccccc3C(F)(F)F)c2c1,-12.2% (inactive),–
COc1ccccc1CNc1nc(-c2cccc(NS(C)(=O)=O)c2)nc2ccccc12,2.07% (inactive),–
COc1cccc(Cn2c(=O)cnc3cnc(N(C)C)nc32)c1,17.7% (inactive),–
CNc1ncncc1-c1ccccc1CN(C)C,-0.356% (inactive),–
CC1=C2[C@H](/C=C(\C)C(=O)O)CC[C@@H](C)[C@H]2CC1,16% (inactive),–
CN(C)C(=O)c1ccc(-c2ccc3ncnc(Nc4ccc(F)cc4)c3c2)cc1,6.84% (inactive),–
c1ccc2c(NCCN3CCOCC3)nc(-c3ccc4c(c3)OCO4)nc2c1,-5.24% (inactive),–
CN1CCN(c2nc(-c3ccoc3)nc3ccccc23)CC1,1.01% (inactive),–
CN(C)c1nc(-c2cccc(NS(C)(=O)=O)c2)nc2ccccc12,1.74% (inactive),–
CN1CCN(c2nc(-c3cccnc3)nc3ccccc23)CC1,-3.77% (inactive),–
O=c1cnc2cnc(N3CCOCC3)nc2n1Cc1cccs1,3.42% (inactive),–
COc1ccccc1CNc1ncncc1-c1ccccc1C(F)(F)F,4.96% (inactive),–
CCCCCCCCCCCC(=O)O,-5.6% (inactive),–
COc1ncc2nc(-c3cccs3)c(=O)n(CCC#N)c2n1,32.5% (inactive),–
O=c1cc(-c2ccc(O)c(O)c2)oc2cc(O[C@@H]3O[C@@H](CO)[C@@H](O)[C@@H](O)[C@H]3O)cc(O)c12,–,7.94 µM (active)
COc1ccccc1-c1nccc(N2CCN(C)CC2)n1,4.17% (inactive),–
Cc1nc2cnc(N3CCOCC3)nc2n(CCc2ccccc2)c1=O,11.3% (inactive),–
COc1ccccc1CNc1ncnc2ccc(-c3ccc(C(=O)N(C)C)cc3)cc12,-3.5% (inactive),–
c1ccc2c(NCCN3CCOCC3)nc(-c3ccoc3)nc2c1,-2.32% (inactive),–

# Tested on: not listed separately
# Assay: Cell Viability - N2a (AID 540; active = well fitted curve in the direction sought with a large enough effect; an effect the other way counts as inactive or inconclusive;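 note: cells exposed to compound for 40 h at 37 °C; plate controls were DMSO alone for no effect and tamoxifen control for full effect; nearly all actives have a fitted effect of over 45% in size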)
# Settings: N2a mouse neuroblastoma cell viability; activity change, negative = cytotoxicity: at 92.2 µM (top of the series)
# In short: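 In this qHTS cytotoxicity screen, ATP-dependent luciferase luminescence reports viable N2a cells after a 40 hr compound exposure in complete culture medium. Potencies are AC50 values from standard Hill equation fits.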
row,Compound,"activity change, negative = cytotoxicity"
1,C=CCc1ccc(OC)c(OC)c1,-13.8% (inactive)
2,C=C(C)C1CC=C(C)C(O)C1 (stereo not drawn),-0.158% (inactive)
3,CC1=C2[C@H](/C=C(\C)C(=O)O)CC[C@@H](C)[C@H]2CC1,10.9% (inactive)
4,CCCCCCCCCCCC(=O)O,-16.1% (inactive) and -7.4% (inactive)

# Tested on: not listed separately
# Assay: Cell Viability - NIH 3T3 (AID 541; active = well fitted curve in the direction sought with a large enough effect; an effect the other way counts as inactive or inconclusive;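 note: cells exposed to compound for 40 hours; plate controls were DMSO alone for no effect and tamoxifen positive control for full effect; nearly all actives have a fitted effect of over 25% in size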)
# Settings: NIH 3T3 cell viability, qHTS; activity change, negative = cytotoxicity: at 92.2 µM (top of the series)
# In short: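 In this cytotoxicity screen, acute toxicity is scored as an ATP drop measured by CellTiter-Glo in NIH 3T3 fibroblasts following a 40 hr, 37 °C incubation with compound.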
Compound,"activity change, negative = cytotoxicity",Potency
C=CCc1ccc(OC)c(OC)c1,-17.6% (inactive),–
C=C(C)C1CC=C(C)C(O)C1 (stereo not drawn),-6.42% (inactive),–
CC1=C2[C@H](/C=C(\C)C(=O)O)CC[C@@H](C)[C@H]2CC1,-12% (inactive),–
CCCCCCCCCCCC(=O)O,–,inactive

# Tested on: not listed separately
# Assay: Cell Viability - HUV-EC-C (AID 542; active = well fitted curve in the direction sought with a large enough effect; an effect the other way counts as inactive or inconclusive;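 note: cells exposed to compound for 40 hours; % is set by controls: 0 for no effect and ±100 for the full control effect; nearly all actives have a fitted effect of over 35% in size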)
# Settings: HUV-EC-C endothelial cell viability, qHTS; series mostly up to 92.2 µM; activity change, negative = cytotoxicity: at the top concentration
# In short: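 Concentration-dependent ATP loss in HUV-EC-C cells is the measure. Exposure lasts 40 hr at 37 °C; luminescence follows CellTiter-Glo addition, and Hill fits give AC50.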
row,Compound,"activity change, negative = cytotoxicity"
1,C=CCc1ccc(OC)c(OC)c1,-7.44% (inactive)
2,C=C(C)C1CC=C(C)C(O)C1 (stereo not drawn),7.06% (inactive)
3,CC1=C2[C@H](/C=C(\C)C(=O)O)CC[C@@H](C)[C@H]2CC1,-4.31% (inactive)

# From PubChem BioAssay (NCATS)
